“And” between values parts separate entries of the source, which are not always exact repeats. Identical values can stand only once. Records with an inconclusive call do not appear. More than one record can exist for a structure, and the calls need not agree. The source made the active and inactive calls. Rule for the calls, unless noted: active = hit-call score of the fitted dose curve at least 0.9, where 1 is the maximum; inactive = score below 0.9.
Tests used:
[1] = biological target: Steroid hormone receptor ERR1 (Homo sapiens) (UniProt P11474); assay: ATG_ERRa_TRANS: Attagene TRANS-FACTORIAL HepG2 Assay for human Estrogen-Related Receptor alpha (ERRa) (AID 2282971; active = hit-call score of the fitted dose curve at least 0.9, where 1 is the maximum); conditions: HepG2 Attagene TRANS reporter, ERRa transactivation
Steroid hormone receptor ERR1 (Homo sapiens), sequence (P11474 whole entry, looked up, the tested form may be a part): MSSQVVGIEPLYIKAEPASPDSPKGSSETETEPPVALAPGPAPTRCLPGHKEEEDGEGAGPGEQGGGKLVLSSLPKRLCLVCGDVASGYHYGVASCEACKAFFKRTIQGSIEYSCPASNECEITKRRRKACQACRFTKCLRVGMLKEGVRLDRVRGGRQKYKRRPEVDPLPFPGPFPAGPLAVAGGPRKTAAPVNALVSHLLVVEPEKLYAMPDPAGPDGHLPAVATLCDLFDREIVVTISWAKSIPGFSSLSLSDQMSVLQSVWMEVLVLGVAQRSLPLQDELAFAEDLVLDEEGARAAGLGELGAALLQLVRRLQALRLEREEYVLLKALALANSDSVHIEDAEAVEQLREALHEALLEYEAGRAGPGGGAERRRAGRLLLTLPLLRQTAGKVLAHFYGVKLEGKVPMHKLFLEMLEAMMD
Outline: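 Reporter transcripts from ERRa-Gal4 chimera activity measured in transiently transfected human HepG2 cells 24 hours after dosing, using RT-PCR with 6-FAM primer extension, HpaI digestion and capillary electrophoresis; DMSO is baseline.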

[2] = biological target: Estrogen-related receptor gamma (Homo sapiens) (UniProt P62508); assay: ATG_ERRg_TRANS: Attagene TRANS-FACTORIAL HepG2 Assay for human Estrogen-Related Receptor gamma (ERRg) (AID 2282977; active = hit-call score of the fitted dose curve at least 0.9, where 1 is the maximum;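 note: hits increase reporter signal over DMSO so potencies reflect activators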); conditions: HepG2 Attagene TRANS reporter, ERRg transactivation
Estrogen-related receptor gamma (Homo sapiens), sequence (P62508 whole entry, looked up, the tested form may be a part): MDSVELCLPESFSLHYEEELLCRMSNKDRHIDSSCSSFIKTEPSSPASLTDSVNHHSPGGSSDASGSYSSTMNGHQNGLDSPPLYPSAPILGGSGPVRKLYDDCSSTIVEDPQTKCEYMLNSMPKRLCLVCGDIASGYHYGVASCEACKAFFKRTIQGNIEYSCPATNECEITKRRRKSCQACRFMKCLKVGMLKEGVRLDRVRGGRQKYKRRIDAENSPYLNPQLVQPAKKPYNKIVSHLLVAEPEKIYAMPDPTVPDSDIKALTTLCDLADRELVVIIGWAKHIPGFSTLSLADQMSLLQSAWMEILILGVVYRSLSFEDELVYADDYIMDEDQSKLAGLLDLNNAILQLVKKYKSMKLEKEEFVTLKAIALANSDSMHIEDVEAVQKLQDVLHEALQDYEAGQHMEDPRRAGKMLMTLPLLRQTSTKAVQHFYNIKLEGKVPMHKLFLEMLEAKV
Outline: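 Induction of reporter transcripts through a chimeric NR-Gal4 protein is quantified in transfected human HepG2 liver cells after 24 h chemical exposure, using RT-PCR with capillary electrophoresis detection and DMSO as baseline.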

[3] = biological target: human Thyroid Receptor alpha (THRa1), THRA (gene 7067) (UniProt P10827); assay: ATG_THRa1_TRANS: Attagene TRANS-FACTORIAL HepG2 Assay for human Thyroid Receptor alpha (THRa1) (AID 2283014; active = hit-call score of the fitted dose curve at least 0.9, where 1 is the maximum)
human Thyroid Receptor alpha (THRa1), THRA (gene 7067), sequence (P10827 whole entry, looked up, the tested form may be a part): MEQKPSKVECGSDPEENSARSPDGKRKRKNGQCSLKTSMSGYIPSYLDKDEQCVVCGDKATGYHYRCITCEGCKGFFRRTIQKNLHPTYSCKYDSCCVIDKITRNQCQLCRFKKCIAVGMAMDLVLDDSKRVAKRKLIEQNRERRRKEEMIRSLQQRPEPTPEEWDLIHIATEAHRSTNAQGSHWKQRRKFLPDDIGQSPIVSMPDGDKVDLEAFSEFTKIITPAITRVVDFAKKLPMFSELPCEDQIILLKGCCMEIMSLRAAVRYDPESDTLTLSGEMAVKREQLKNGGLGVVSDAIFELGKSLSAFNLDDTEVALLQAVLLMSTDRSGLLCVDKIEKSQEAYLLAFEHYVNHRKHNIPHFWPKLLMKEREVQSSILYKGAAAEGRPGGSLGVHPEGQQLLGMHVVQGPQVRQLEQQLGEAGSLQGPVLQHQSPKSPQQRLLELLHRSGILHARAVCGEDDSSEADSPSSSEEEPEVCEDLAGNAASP
Outline: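 Transcripts from GAL4-UAS-driven reporters, measured after 24 h compound exposure by RT-PCR plus capillary electrophoresis of 6-FAM-labeled fragments, were fitted for gain of signal relative to DMSO. Cells: transiently transfected HepG2 expressing NR-Gal4 chimeras.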

[4] = CCTE_Harrill_HTTr_Viability_MCF7: CCTE's 6-hour Cell Viability Assessment for the High-Throughput Transcriptomics (HTTr) Platform, in MCF-7 cells cultured in DMEM + 10% fetal bovine serum, Harrill Lab (AID 2284010)
Outline: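 Read-out is propidium iodide gain of signal by high-content imaging, reflecting membrane integrity loss. Measurements are taken 6 h after dosing, eight concentrations per chemical, with DMSO serving as baseline for bidirectional curve fitting.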

[5] = CCTE_Harrill_HTTr_Apoptosis_MCF7: CCTE's 6-hour Apoptosis Assessment for the High-Throughput Transcriptomics (HTTr) Platform, in MCF-7 cells cultured in DMEM + 10% fetal bovine serum, Harrill Lab (AID 2284011)
Outline: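 High-content imaging of CellEvent Caspase 3/7 Green signal follows a six-hour exposure, with eight concentrations per chemical. MCF-7 cells grown in DMEM plus 10% fetal bovine serum; activity fitted in both directions against DMSO.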

[6] = BSK_3C_TissueFactor: BioMAP Diversity Plus: 3C Assay for Tissue Factor Biomarker Activity (AID 2282997); conditions: BioMAP 3C HUVEC, tissue factor biomarker readout; actives raise or lower the signal
Outline: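 Tissue factor on primary human umbilical vein endothelium was read by ELISA 24 h after dosing, gain or loss relative to DMSO. Cytotoxicity ran alongside via SRB (0.1%, TCA-fixed, 560 nm).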

[7] = BSK_3C_uPAR: BioMAP Diversity Plus: 3C Assay for Urokinase-type plasminogen activator receptor (uPAR) Biomarker Activity (AID 2282998); conditions: BioMAP 3C HUVEC, uPAR biomarker ELISA; actives raise or lower the signal
Outline: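 Endothelial primary cells of human umbilical vein origin received test chemical; 24 h later uPAR was assayed by ELISA. Fitting was bidirectional, DMSO as negative control.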

[8] = BSK_4H_Eotaxin3: BioMAP Diversity Plus: 4H Assay for Eotaxin 3 Biomarker Activity (AID 2283000); conditions: primary human endothelial cells (HUVEC); actives raise or lower the signal
Outline: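 Human umbilical vein endothelial cells (BSK_4H system) dosed with test chemical; Eotaxin-3 (CCL26) measured by ELISA 24 h after dosing. Bidirectional curve fitting relative to DMSO negative control as baseline.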

[9] = read-out: Intercellular Adhesion Molecule 1 (ICAM1), ICAM1 (gene 3383); assay: BSK_3C_ICAM1: BioMAP Diversity Plus: 3C Assay for Intercellular Adhesion Molecule 1 (ICAM1) Biomarker Activity (AID 2283003); conditions: primary human endothelial cells (HUVEC); actives raise or lower the signal
Outline: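 Chemicals are dosed onto primary human umbilical vein endothelium (3C system). After 24 h, ICAM-1 is measured by ELISA, and responses are fitted bidirectionally relative to DMSO.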

[10] = read-out: Interleukin-1 alpha (IL1a), IL1A (gene 3552); assay: BSK_BE3C_IL1a: BioMAP Diversity Plus: BE3C Assay for Interleukin-1 alpha (IL1a) Biomarker Activity (AID 2283016); conditions: primary human bronchial epithelial cells; actives raise or lower the signal
Outline: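 Signal from IL-1a ELISA, taken 24 h after chemical dosing of human bronchial epithelial cells, is compared with DMSO as baseline using bidirectional curve fitting.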

[11] = read-out: Monocyte Chemoattractant Protein-1 (MCP1), CCL2 (gene 6347); assay: BSK_3C_MCP1: BioMAP Diversity Plus: 3C Assay for Monocyte Chemoattractant Protein-1 (MCP1) Biomarker Activity (AID 2283017); conditions: primary human endothelial cells (HUVEC); actives raise or lower the signal
Outline: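 MCP-1 was measured by ELISA 24 h after dosing in primary HUVEC 3C cultures and fitted in both directions relative to DMSO; cytotoxicity was checked by SRB total-protein staining in parallel wells.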

[12] = read-out: Interleukin-8 (IL8), CXCL8 (gene 3576); assay: BSK_3C_IL8: BioMAP Diversity Plus: 3C Assay for Interleukin-8 (IL8) Biomarker Activity (AID 2283020); conditions: primary human endothelial cells (HUVEC); actives raise or lower the signal
Outline: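 Endothelial primary cells of human umbilical vein origin are dosed with chemical; after 24 h the IL-8 biomarker is measured by ELISA, and concentration–response is fitted in both directions versus DMSO.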

[13] = BSK_3C_SRB: Viability Assessment in the BioMAP Diversity Plus: 3C Assay (AID 2283023); conditions: primary human endothelial cells (HUVEC);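 note: fitted both ways against DMSO so a hit may be signal rise or drop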
Outline: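 Cytotoxicity readout in parallel HUVEC 3C cultures: after 24 h compound exposure, cells fixed with 10% TCA, stained with 0.1% SRB and read at 560 nm. Gain or loss relative to DMSO fitted.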

[14] = read-out: Urokinase-type plasminogen activator receptor (uPAR), PLAUR (gene 5329); assay: BSK_4H_uPAR: BioMAP Diversity Plus: 4H Assay for Urokinase-type plasminogen activator receptor (uPAR) Biomarker Activity (AID 2283030); conditions: primary human endothelial cells (HUVEC); actives raise or lower the signal
Outline: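 uPAR level read by ELISA on HUVEC cultures (BioMAP 4H) 24 h post-dosing, analyzed for gain or loss relative to DMSO. Parallel SRB staining assessed overt cytotoxicity.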

[15] = read-out: Plasminogen activator inhibitor-1 (PAI1), SERPINE1 (gene 5054); assay: BSK_BE3C_PAI1: BioMAP Diversity Plus: BE3C Assay for Plasminogen activator inhibitor-1 (PAI1) Biomarker Activity (AID 2283037); conditions: primary human bronchial epithelial cells; actives raise or lower the signal
Outline: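 Values derive from bidirectional fitting against DMSO baseline of PAI-1 levels, measured by ELISA in human bronchial epithelial cells 24 h after compound addition.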

[16] = read-out: urokinase plasminogen activator (uPA), PLAU (gene 5328); assay: BSK_BE3C_uPA: BioMAP Diversity Plus: BE3C Assay for urokinase plasminogen activator (uPA) Biomarker Activity (AID 2283038); conditions: primary human bronchial epithelial cells; actives raise or lower the signal
Outline: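 ELISA for uPA on human primary bronchial epithelial cultures 24 h post-treatment, gain or loss against DMSO. Parallel SRB staining (0.1% after 10% TCA fixation, 560 nm) assessed overt cytotoxicity.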

[17] = read-out: Tissue plasminogen activator (tPA), PLAT (gene 5327); assay: BSK_BE3C_tPA: BioMAP Diversity Plus: BE3C Assay for Tissue plasminogen activator (tPA) Biomarker Activity (AID 2283041); conditions: primary human bronchial epithelial cells; actives raise or lower the signal;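 note: tPA level quantified by ELISA one day after compound addition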
Outline: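 Gain- or loss-of-signal in tPA, measured by ELISA, derived by bidirectional fitting against DMSO. Cells: human primary bronchial epithelial; read at 24 h after chemical dosing.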

[18] = read-out: Thrombomodulin, THBD (gene 7056); assay: BSK_CASM3C_Thrombomodulin: BioMAP Diversity Plus: CASM3C Assay for Thrombomodulin Biomarker Activity (AID 2283051); conditions: primary human coronary artery smooth muscle cells; actives raise or lower the signal;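 note: thrombomodulin protein level measured by ELISA 24 h after dosing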
[19] = read-out: Interleukin-1 alpha (IL1a), IL1A (gene 3552); assay: BSK_LPS_IL1a: BioMAP Diversity Plus: LPS Assay for Interleukin-1 alpha (IL1a) Biomarker Activity (AID 2283080); conditions: primary human HUVEC with PBMC; actives raise or lower the signal
Outline: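 Readout is IL-1a level by ELISA, 24 h post-dose, fitted as gain or loss relative to DMSO. System: LPS-activated human primary co-culture of vascular endothelium and peripheral blood mononuclear cells, with parallel SRB total-protein cytotoxicity.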

[20] = BSK_LPS_PGE2: BioMAP Diversity Plus: LPS Assay for Prostaglandin E2 (PGE2) Biomarker Activity (AID 2283082); conditions: primary human HUVEC with PBMC; actives raise or lower the signal;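 for AC50: secreted prostaglandin E2 measured by ELISA in LPS-stimulated co-culture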
Outline: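 Compounds were added to the LPS co-culture of endothelium and PBMC, and PGE2 was measured by ELISA after 24 h. Responses in either direction were fitted with DMSO as baseline.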

Measured: AC50

C[N+](=O)[O-]
inactive: [1] | [2]

CCOP(=O)(OCC)Oc1ccc([N+](=O)[O-])cc1
inactive: [3] | [4] | [5]

CCNCC
inactive: [1] | [2] | [3]

CCCCCCC1CCOC1=O (stereo unspecified)
inactive: [1] | [2]

COc1ccc(CO)cc1
active: [15] 308 nM
inactive: [6] | [7] | [8] | [9] | [3] | [10] | [11] | [12] | [13] | [14] | [15] | [16] | [17] | [18] | [19] | [20] | [4] | [5]

CC1(C)[C@H](C(=O)O[C@H](C#N)c2cccc(Oc3ccccc3)c2)[C@@H]1C=C(Br)Br
inactive: [1] | [6] | [7] | [8] | [9] | [10] | [11] | [12] | [13] | [14] | [15] | [16] | [17] | [18] | [19] | [4]
active: [7] 40.1 nM | [8] 300 nM | [14] 5.23 µM | [18] 8.23 µM | [20] 1.67 µM and 92.9 nM

O=c1c2ccccc2c(=O)c2c1cc(Cl)c1[nH]c3c([nH]c12)c(Cl)cc1c(=O)c2ccccc2c(=O)c13
active: [6] 15.8 µM | [8] 24800 nM | [18] 6 µM
not listed: [1] | [3] | [4] | [5]
inactive: all other assays above

Oc1ccc(C2(c3ccc(O)cc3)c3ccccc3-c3ccccc32)cc1
inactive: [1] | [3] | [16] | [17] | [19] | [20]
active: [6] 12.7 µM and 12.5 µM | [7] 11.5 µM and 9 µM | [8] 9.96 µM and 9.53 µM | [9] 32.5 µM and 22.6 µM | [10] 5.35 µM and 5.31 µM | [11] 13.2 µM and 12 µM | [12] 17.2 µM and 20 µM | [13] 6.97 µM and 8.38 µM | [14] 16.5 µM and 14.4 µM | [15] 5.27 µM and 5.31 µM | [16] 0.15 µM | [18] 1.93 µM and 20 µM | [19] 32.7 µM | [20] 11.8 µM

From PubChem BioAssay (EPA / NIEHS)
